An excerpt weighted towards active compounds, which were near 6.6% of everything screened.
Mdm2 MdmX PPI – inhibitors of human Mdm2-MdmX association, primary screen, cell-based, luminescence, split luciferase, SaOS-2, uHTS; SaOS-2 split-luciferase Mdm2/MdmX complementation; 330,000 tested, 3% active; AID 485346, 2010; Protein Mdm4 (Homo sapiens) + E3 ubiquitin-protein ligase Mdm2 (Homo sapiens), …; inhibition, % at 8 µM;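 active = inhibition of at least 50% at 8 µM in the primary screen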
Target sequence (O15151 whole entry, looked up): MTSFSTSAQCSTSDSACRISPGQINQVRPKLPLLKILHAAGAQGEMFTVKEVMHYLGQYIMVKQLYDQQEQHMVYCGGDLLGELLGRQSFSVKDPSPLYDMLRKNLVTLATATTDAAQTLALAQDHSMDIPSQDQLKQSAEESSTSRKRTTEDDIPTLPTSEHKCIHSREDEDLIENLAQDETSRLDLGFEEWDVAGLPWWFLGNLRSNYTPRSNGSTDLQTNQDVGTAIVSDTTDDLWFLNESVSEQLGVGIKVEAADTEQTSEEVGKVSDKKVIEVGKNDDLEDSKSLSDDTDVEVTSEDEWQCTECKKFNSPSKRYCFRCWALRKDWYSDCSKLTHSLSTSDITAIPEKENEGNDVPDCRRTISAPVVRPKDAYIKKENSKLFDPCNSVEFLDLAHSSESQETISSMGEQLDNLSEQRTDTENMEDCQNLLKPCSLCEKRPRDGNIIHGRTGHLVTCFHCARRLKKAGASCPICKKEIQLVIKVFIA
Target sequence (Q00987 whole entry, looked up): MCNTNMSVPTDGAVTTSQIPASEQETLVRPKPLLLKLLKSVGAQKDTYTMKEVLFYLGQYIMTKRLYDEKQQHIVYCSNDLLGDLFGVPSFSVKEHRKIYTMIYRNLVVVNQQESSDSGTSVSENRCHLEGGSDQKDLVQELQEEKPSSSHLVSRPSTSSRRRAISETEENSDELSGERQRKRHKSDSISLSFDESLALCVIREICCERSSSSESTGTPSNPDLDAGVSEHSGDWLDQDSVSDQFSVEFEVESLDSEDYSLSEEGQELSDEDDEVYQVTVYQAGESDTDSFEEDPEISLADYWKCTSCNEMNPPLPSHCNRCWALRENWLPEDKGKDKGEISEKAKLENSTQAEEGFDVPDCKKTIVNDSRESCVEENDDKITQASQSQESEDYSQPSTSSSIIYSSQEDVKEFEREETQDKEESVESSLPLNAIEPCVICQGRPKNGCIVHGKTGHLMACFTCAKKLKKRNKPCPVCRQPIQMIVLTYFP
Beta apoptosis – inhibitors of cytokine-induced beta cell apoptosis, primary screen, luminescence; protection from apoptosis, % (concentration not given with the values); AID 435005, 2010; 300,000 tested, 0.8% active; INS-1E cytokine-induced death, ATP luminescence, 48 h; percent of positive-control rescue, neutral wells zero;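 active = Every replicate reaches about 75%, or at least half do and their mean reaches it too, limit read from the data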;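 also: higher means more ATP so stronger rescue from cytokine killing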
CSC inhib – cancer stem cell viability inhibitors, primary screen, luminescence; cancer stem cell-like cells viability; AID 2717, 2010; 300,000 tested, 1.1% active; inhibition, % at 7.5 µM; in the data active = inhibition above about 75%; tested in HMLE shEcad cells
NR3A LBD binder – binders of NR3A ligand-binding domain, primary screen, biophysical, differential scanning fluorimetry, uHTS | Glutamate receptor ionotropic, NMDA 3A (GRIN3A) ligand-binding domain | NR3A LBD differential scanning fluorimetry, Tm shift; 0% = protein alone, 100% = glycine-bound protein | Tm shift relative to glycine control, % at 25 µM | 340,000 tested, 2.5% active;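 active = melting temperature shift of at least 10% of the positive control shift, at one fixed dose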
Gli-Sufu block – Gli-Sufu pathway antagonists, primary screen, luciferase luminescence, Sufu-KO-LIGHT cells, uHTS; Sufu-KO-LIGHT fibroblasts, Gli luciferase reporter luminescence; 340,000 tested, 0.74% active; inhibition, % at 5 µM;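 active = inhibition above about 55%, limit read from the data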
MPTP block – mitochondrial permeability transition pore inhibitors, primary screen, biochemical, isolated mouse mitochondria, absorbance. Ca2+ swelling absorbance, 30 min. inhibition, % at 10 µM. 360,000 tested, 1.4% active;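 active = inhibition of 50% or more, scaled per plate between neutral and stimulator controls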
Mdm2-MdmX conf – Mdm2-MdmX complex disruptors, retested hits, confirmation, luminescence, single concentration | shares compounds with Mdm2 MdmX PPI | Mdm2-MdmX binding, luminescent assay | inhibition, % at 8 µM | 10,000 tested, 55% active | AID 489028, 2010; in the data active = inhibition above about 40%
Full FLuc ctr – full-length luciferase signal inhibition, confirmation, counter-screen for Mdm2/MdmX interaction inhibitor project, cell-based, single concentration, SaOS-2 | SaOS-2 full-length luciferase counterscreen, luminescence | inhibition, % at 8 µM | 6,200 tested, 77% active | shares compounds with Mdm2 MdmX PPI;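 active = mean inhibition at 8 µM reaching about 37%, which flags the compound as non-specific, limit read from the data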;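 also: p53-null SaOS-2 cells with luciferase driven by a doxycycline-inducible promoter; compound on cells about two nights before reading with doxycycline added after day one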
Of the large screens only hits and unclear results are named; the others gave an inactive call (follow-up assays come after a bar, where shown).

CCc1nc(SCC(=O)N2c3ccccc3CC2C)c2c(C)c(C)sc2n1 (stereo not given)	Mdm2 MdmX PPI 98 | Mdm2-MdmX conf 93 | Full FLuc ctr 53
CC/C(=C(/CC)c1ccc(O)cc1)c1ccc(O)cc1	Mdm2 MdmX PPI 54 | Mdm2-MdmX conf 48 | Full FLuc ctr 53
Cc1ccc(-n2ncc(C(=O)Nc3cc(Cl)ccc3C)c2C2CCNCC2)cc1C	Mdm2 MdmX PPI 66 | Mdm2-MdmX conf inactive | Full FLuc ctr 72
Cc1cccc(-n2c(SCC(=O)c3c(N)n(C4CC4)c(=O)[nH]c3=O)nnc2N2CCOCC2)c1	none (no result: CSC inhib)
COc1ccc(C(O)c2ncc(-c3ccccc3C)[nH]2)cc1F (stereo not given)	none (no result: Mdm2 MdmX PPI, Beta apoptosis, CSC inhib, NR3A LBD binder, Gli-Sufu block)
COc1cccc(CNc2ncnc3ccc(-c4c(C)noc4C)cc23)c1	Mdm2 MdmX PPI 85 | Mdm2-MdmX conf 73 | Full FLuc ctr inactive
CCCOc1ccc(C(=O)ON=C2CCN(C)CC2)cc1	none
CCOC(=O)N1CCN(C(=O)c2cc(-c3ccncc3)nc3ccccc23)CC1	Mdm2 MdmX PPI 57 | Mdm2-MdmX conf 66 | Full FLuc ctr 55
COc1ccc(OC(C)C(=O)Nc2ccc([N+](=O)[O-])cc2)cc1 (stereo not given)	none
CC(C)(C)c1ccc(NC(=O)COC(=O)C2CCCC2)cc1	none (no result: CSC inhib)
CC(=O)c1ccc(N2CCN(C(=O)c3cc(-c4ccncc4)nc4ccc(Br)cc34)CC2)cc1	Mdm2 MdmX PPI 58 | Mdm2-MdmX conf inactive | Full FLuc ctr 105
COc1cc2c(cc1OC)CN(C(=O)/C=C/c1cccc([N+](=O)[O-])c1)CC2	none
COc1ccc(-c2oc3ccccc3c(=O)c2OC(=O)c2ccc(C)cc2)cc1	Mdm2 MdmX PPI 79 | Mdm2-MdmX conf 53 | Full FLuc ctr inactive
CC1=NOC(=O)/C1=C\c1ccc(-c2ccc(Cl)cc2Cl)o1	Mdm2 MdmX PPI 64 (no result: Beta apoptosis, CSC inhib) | Mdm2-MdmX conf inactive
Cc1ccccc1OCC(O)Cn1c(NCc2ccccc2)nc2c1c(=O)[nH]c(=O)n2C (stereo not given)	none (no result: CSC inhib)
Nc1nonc1C(=O)N/N=C/c1cc(Br)ccc1O	none (no result: MPTP block)
Cn1ncc(Cl)c1C(=O)Nc1cccc(Cl)c1	none
Cc1ccc(O)c(Nc2ncnc3ccc([N+](=O)[O-])cc23)c1	none
Fc1ccc(C2c3[nH]c4ccccc4c3CCN2Cc2cccn2-c2ncccn2)cc1 (stereo not given)	Mdm2 MdmX PPI 78 | Mdm2-MdmX conf 62 | Full FLuc ctr 61
Cc1ccc(-c2nn3c(C)nnc3c3ccccc23)cc1S(=O)(=O)NC(C)(C)CO	Mdm2 MdmX PPI 71 (no result: Beta apoptosis) | Mdm2-MdmX conf 53 | Full FLuc ctr 78
Cc1cc(NCCOCCO)n2ncc(-c3ccc(Cl)cc3)c2n1	Mdm2 MdmX PPI 61 | Mdm2-MdmX conf 54 | Full FLuc ctr 59
C#Cc1ccc([C@@H]2C=C(C(=O)N3CCN(Cc4ccccc4)CC3)O[C@H](OCCCCO)C2)cc1	Mdm2 MdmX PPI 57, Beta apoptosis 124 (no result: NR3A LBD binder, Gli-Sufu block) | Mdm2-MdmX conf 77 | Full FLuc ctr 37
CC(Sc1ccccc1)C(=O)NNC(=O)c1csc(N2CCOCC2)n1 (stereo not given)	none (no result: Beta apoptosis)
O=C(Nc1ccc(Oc2ccccc2)nc1)C1CCN(Cc2ccco2)CC1	none
Cn1c(=O)cc(SCC(=O)Nc2ccccn2)c2ccccc21	none (no result: MPTP block)
O=C(CN1C(=O)/C(=C/c2ccc(F)cc2)SC1=S)N1CCN(CCc2ccccn2)CC1	Mdm2 MdmX PPI 60.5 (no result: Beta apoptosis) | Mdm2-MdmX conf inactive
CC1(C(=O)NS(=O)(=O)c2cccc(Cl)c2)CCN1C(=O)CCc1cccs1 (stereo not given)	none (no result: Mdm2 MdmX PPI, Beta apoptosis, CSC inhib, NR3A LBD binder, Gli-Sufu block)
O=C(CSc1cccc2cccnc12)N1CCCC1	Mdm2 MdmX PPI 66 | Mdm2-MdmX conf inactive
COc1cc(Br)cc(/C=N/NC(=O)Cc2ccc(C(F)(F)F)cc2[N+](=O)[O-])c1O	Mdm2 MdmX PPI 52.3, Beta apoptosis 99.8, NR3A LBD binder 25.2 | Mdm2-MdmX conf 70.2 | Full FLuc ctr inactive
COc1cc(OC)cc(-c2c(-c3ccc(F)cc3)c3cc(-c4ccc(SC)cc4)ccc3n2C)c1	Mdm2 MdmX PPI 53 (no result: CSC inhib) | Mdm2-MdmX conf inactive
CCc1cc2cc3c(cc2nc1SCC(=O)Nc1cc(C)on1)OCO3	Mdm2 MdmX PPI 81 | Mdm2-MdmX conf inactive
OC1(c2ccccc2)Cc2cccc[n+]2C1c1ccccc1 (stereo not given)	none (no result: Beta apoptosis)
CCCCn1c(N)c(N(CCOC)C(=O)c2oc3c(Cl)cccc3c2C)c(=O)[nH]c1=O	none (no result: Mdm2 MdmX PPI, Beta apoptosis, CSC inhib, NR3A LBD binder, Gli-Sufu block)
Cc1cccc(C(=O)N2CCc3cc(-c4nc(NC(=O)CN5CCCC5)sc4C)ccc32)c1	none (no result: CSC inhib)
CCC1(c2ccccc2)C(=O)N=C(N)N(C#N)C1=O (stereo not given)	none (no result: Mdm2 MdmX PPI, Beta apoptosis, CSC inhib)
Cc1cc(/C=C2\SC(=Nc3ccc(F)cc3)NC2=O)c(C)n1-c1ccc(S(N)(=O)=O)cc1	Mdm2 MdmX PPI 61 | Mdm2-MdmX conf 47 | Full FLuc ctr 59
COc1ccc(C2=Nc3ccccc3NC(=O)C2N(C(=O)c2ccnc3ccccc23)c2ccccc2)cc1 (stereo not given)	none (no result: Mdm2 MdmX PPI, Beta apoptosis, CSC inhib, NR3A LBD binder, Gli-Sufu block)
C#CCOCCOCCOCCNc1nc(N2CCN(C(=O)CCCCCCCCCCNC(=O)[C@@H](CCSC)n3cc(CCO)nn3)CC2)nc(N2CCN(C(=O)CCCCCCCCCCNC(=O)[C@@H]([C@H](C)O)n3cc(C)nn3)CC2)n1	none
COc1ccccc1-c1c(C#N)c(N)nc2c1CCc1ccccc1-2	Mdm2 MdmX PPI 70 (no result: Beta apoptosis, CSC inhib) | Mdm2-MdmX conf 70 | Full FLuc ctr 53
C/C(=N\NC(=O)c1nnn(-c2nonc2N)c1CSc1ccccc1)c1ccc2c(c1)OCO2	Mdm2 MdmX PPI 54 (no result: CSC inhib) | Mdm2-MdmX conf inactive
CC(C)Cn1cnc2c(c(-c3ccccc3)c(-c3ccccc3)n2Cc2ccco2)c1=N	Mdm2 MdmX PPI 91 | Mdm2-MdmX conf inactive
O=[N+]([O-])c1ccc(Oc2ccc(F)cc2)c2ccncc12	Mdm2 MdmX PPI 60 | Mdm2-MdmX conf 56 | Full FLuc ctr inactive
CC1(c2ccc(Cl)cc2)NC(=O)N(CC(=O)N2CCN(C(=O)c3cccs3)CC2)C1=O (stereo not given)	none (no result: Mdm2 MdmX PPI, Beta apoptosis, CSC inhib, NR3A LBD binder, Gli-Sufu block)
CC1=[N+](C)c2ccc3ccccc3c2C1(C)C	Mdm2 MdmX PPI 86, Beta apoptosis 99, CSC inhib 103, Gli-Sufu block 70 | Mdm2-MdmX conf 69 | Full FLuc ctr inactive
COc1cnc(-c2ccccn2)nc1N(C)c1ccccc1	Mdm2 MdmX PPI 80, Beta apoptosis 92, CSC inhib 98 | Mdm2-MdmX conf 77 | Full FLuc ctr 56
